Source: PubChem BioAssay (National Center for Advancing Translational Sciences (NCATS))
KCNH2 WT inh: qHTS for Inhibitors of KCHN2 3.1: Wildtype qHTS | activity change, % at 1.84 µM | U2OS, BacMam KCNH2, thallium flux FluxOr; active compounds read low | hit rate 0.37% among 340,000 | Voltage-gated inwardly rectifying potassium channel KCNH2 (Homo sapiens), Q12809;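 active means maximum activity change below -70%; inconclusive means maximum activity change between -70% and -50%; inactive means maximum activity change above -50%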
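U2OS cells were transduced with wild-type KCNH2 virus (2.03 x 10^8 / mL) for 4 h at room temperature, then cultured overnight at 37 C. Thallium flux was read with FluxOr dye. Rate constants were normalized to DMSO controls.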
Rango dissoc inh: qHTS Assay for Inhibitors of RanGTP induced Rango (Ran-regulated importin-beta cargo) - Importin beta complex dissociation; AID 540253, 2011; Snurportin-1 (Homo sapiens) + GTP-binding nuclear protein Ran (Homo sapiens) + Importin …; Potency, µM (top dose mostly 46.1 µM); hit rate 0.071% among 340,000; Biochemical FRET Rango-importin beta, RanGTP-induced dissociation; further: nearly all actives have a fitted effect of over 45% in size
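Quantitative HTS using a FRET biosensor: 0.1 uM Rango, 0.25 uM importin beta, 0.6 uM Ran, 2 mM GTP, 0.2 uM RCC1 final, PBS with DTT, Tween-20 and BSA. Post-read taken 45 min after Ran addition.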
KCNH2 3.1 block: qHTS for Inhibitors of KCHN2 3.1: Mutant qHTS. U2OS KCNH2 3.1, thallium flux FluxOr; active compounds read low. activity change, % (tested at about 1.8 µM). AID 720553, 2013. hit rate 0.95% among 340,000;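 active means maximum activity change below -70%; inconclusive means maximum activity change from -70% to -50%; inactive means maximum activity change above -50%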;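 further: thallium influx rate constant from kinetic fluorescence after stimulation buffer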
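Channel expression came from 3.1 mutant virus (1.77 x 10^8 /mL) applied to suspended U2OS cells for 4 h. Flux was tracked with FluxOr dye plus Red40 quencher, and kinetic rate constants normalized to controls.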
Rango-impB inh: qHTS Assay for Inhibitors of Rango (Ran-regulated importin-beta cargo) - Importin beta complex formation. Rango CFP/YFP FRET sensor + importin beta, 45 min. Potency, µM (series often up to 92.2 µM). hit rate 0.031% among 340,000; further: nearly all actives have a fitted effect of over 15% in size
Target sequence (Q14974 whole entry, looked up): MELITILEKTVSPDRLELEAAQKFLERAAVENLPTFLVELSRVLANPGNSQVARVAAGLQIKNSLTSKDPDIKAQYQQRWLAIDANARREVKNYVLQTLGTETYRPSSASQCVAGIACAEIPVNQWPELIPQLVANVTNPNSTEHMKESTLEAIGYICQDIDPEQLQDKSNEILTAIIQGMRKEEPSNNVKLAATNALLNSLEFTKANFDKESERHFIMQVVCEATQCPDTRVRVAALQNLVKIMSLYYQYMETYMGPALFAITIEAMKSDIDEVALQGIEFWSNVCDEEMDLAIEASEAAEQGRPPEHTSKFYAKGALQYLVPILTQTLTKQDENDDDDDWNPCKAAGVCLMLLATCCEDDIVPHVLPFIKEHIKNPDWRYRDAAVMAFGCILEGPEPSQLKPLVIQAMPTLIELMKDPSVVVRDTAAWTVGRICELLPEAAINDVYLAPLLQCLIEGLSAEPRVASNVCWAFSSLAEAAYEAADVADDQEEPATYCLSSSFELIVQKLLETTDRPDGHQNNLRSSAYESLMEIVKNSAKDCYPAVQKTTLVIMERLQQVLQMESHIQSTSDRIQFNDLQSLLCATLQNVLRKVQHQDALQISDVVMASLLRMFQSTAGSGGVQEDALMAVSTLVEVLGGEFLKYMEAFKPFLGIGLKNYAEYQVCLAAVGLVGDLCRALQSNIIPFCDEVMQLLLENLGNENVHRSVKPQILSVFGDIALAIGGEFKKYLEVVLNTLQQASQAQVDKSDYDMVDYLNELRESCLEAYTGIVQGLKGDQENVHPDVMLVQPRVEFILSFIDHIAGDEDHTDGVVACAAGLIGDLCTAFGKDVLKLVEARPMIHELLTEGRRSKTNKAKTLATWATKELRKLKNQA
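Inhibition scored from the CFP 486 nm/YFP 530 nm FRET ratio 45 min after adding 0.125 microM importin beta to 50 nM Rango biosensor preincubated 5 min with compound (room temperature, PBS with DTT, Tween-20, BSA). No-importin wells as positive control.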
Large screens that a line does not name were inactive; [ ] = dose if it differs, or a comment. Only some compounds are listed: those with a hit (about 1.3% of all), similar ones and a draw of the others. Unless noted, the call rests on the fitted dose curve.

CCN(CC)CCn1c(SCC(=O)Nc2ccc3c(c2)CCC3)nc2ccccc2c1=O	KCNH2 3.1 block -87
O=C(NCCCn1ccnc1)c1cc(-c2ccncc2)nc2ccccc12	KCNH2 3.1 block inconclusive
CCc1cc(=O)[nH]c(SCc2cccc3ccccc23)n1	KCNH2 3.1 block -110
Cc1ccc(CNC(=O)[C@H](Cc2ccccc2)NC(=O)C2CCNCC2)cc1	none
O=C(c1cccc(N2C(=O)C3C4C=CC(C4)C3C2=O)c1)N1CCN(c2ccccc2F)CC1 (centres undefined)	Rango dissoc inh inconclusive
CCNS(=O)(=O)c1ccc(Br)c(OC)c1	KCNH2 3.1 block -93
COc1ccccc1N1CCN(CCCn2c(=S)[nH]c3ccccc3c2=O)CC1	none
COc1cc(OC)c(CN2CCC(CO)(CCOc3ccccc3)CC2)c(OC)c1	KCNH2 WT inh -105, Rango dissoc inh inconclusive (no result: KCNH2 3.1 block)
CCc1cccc(C)c1NC(=O)C1CCCN1C(=O)NCc1ccccc1 (centres undefined)	none
N=C1N(c2ccccc2)C(=S)C(=Nc2ccccc2)N1c1ccccc1	KCNH2 WT inh -71
CCCc1nnc(NS(=O)(=O)c2ccc(C)cc2)o1	none
S=C(NCc1ccccc1)N1CCN(c2ccccc2)CC1	KCNH2 3.1 block -74
C[C@@H]1CN([C@@H](C)CO)C(=O)CCCn2nncc2CO[C@@H]1CN(C)S(=O)(=O)c1ccc(F)cc1	none (no result: Rango dissoc inh, Rango-impB inh)
CC1Sc2ccc(S(=O)(=O)N3CCC(C(=O)Nc4cccc(Cl)c4)CC3)cc2NC1=O (centres undefined)	none
COC(=O)c1c(O)cc(C(C)(C)C)n(-c2ccc(F)cc2)c1=O	KCNH2 WT inh -115.8, KCNH2 3.1 block -215.6
Cc1ccc(C)c(S(=O)(=O)N2CCCN(C)CC2)c1	KCNH2 3.1 block -90
O=[N+]([O-])c1cc(S(=O)(=O)Nc2ccccc2)ccc1-n1nnc2ccccc21	KCNH2 WT inh -210, KCNH2 3.1 block -183
COc1ccc(C(=O)NC(=S)Nc2ccc3oc(=O)ccc3c2)cc1OC	KCNH2 3.1 block -99
O=C(Nc1ccc(Cl)cc1)P(=O)(O)c1ccccc1	none
CCOC(=O)c1cc(C(C)=O)c(=O)n(C)c1N	none
O=C1CCCC2=C1C(c1ccc(Cl)cc1)N1C(=O)CCSC1=N2 (centres undefined)	none
CCN1CCN(Cc2nnc(-c3ccc(C)cc3)o2)CC1	none
COc1ccc(N=C2C(=S)N(c3ccc(OC)cc3)C(=NS(=O)(=O)c3ccccc3)N2c2ccccc2)cc1	none
Cc1ccccc1OCCC(=O)OCC(=O)NC1CCS(=O)(=O)C1 (centres undefined)	none
CCCCCCN1C(=O)CC(NC(=O)OCC2c3ccccc3-c3ccccc32)C/C=C\C1C(C)C (centres undefined)	none
CCOC(=O)c1nn(-c2ccc(Cl)cc2)c2nnc(Cc3ccc(C)cc3)c(=O)n12	KCNH2 3.1 block -88
CCn1cc(C(=O)Nc2ccc(F)c(F)c2)cn1	KCNH2 3.1 block -88
CC(CCc1ccc(O)cc1)NCc1ccc(Br)cc1 (centres undefined)	KCNH2 3.1 block -88
O=[N+]([O-])c1cc(S(=O)(=O)N2CCOCC2)ccc1OCc1ccccc1C(F)(F)F	none
Cc1ccc(/C=C2\SC(=S)N(CCCC(=O)Nc3ccc(O)cc3)C2=O)cc1	none
CCOC(=O)c1ccc2cccc(C)n2c1=O	Rango dissoc inh 12µM[inhibitor], Rango-impB inh inconclusive
CC(CCc1ccc(O)cc1)NCCC(c1ccccc1)c1ccccc1 (centres undefined)	KCNH2 WT inh -119, KCNH2 3.1 block -96
CCN(CC)c1ccc2cc(-c3nnc(-c4ccncc4)o3)c(=O)oc2c1	KCNH2 WT inh -93, Rango dissoc inh inconclusive, KCNH2 3.1 block inconclusive, Rango-impB inh inconclusive
CCCN(CCC)CC(C)(C)NS(=O)(=O)c1ccc(Cl)cc1	KCNH2 3.1 block -140
CCOC(=O)NC(=O)CSc1nnc(C)s1	KCNH2 3.1 block -79, Rango-impB inh inconclusive
CN(C(=S)NC(=O)c1ccc(F)cc1)C1CCCCC1	none
CC(OC(=O)CCN1C(=O)C2CC=CCC2C1=O)C(=O)Nc1ccc(F)cc1 (centres undefined)	none
COCCN1CCN(Cc2cn(C)nc2-c2cccc(Cl)c2)CC1	none
Cc1ccc(S(=O)(=O)Nc2ccccc2C=Nc2cccc(C)c2C)cc1	Rango dissoc inh 7.3µM, Rango-impB inh inconclusive
COc1ccc(NC(=O)c2ccccc2N2C(=O)C3C4C=CC(C5CC45)C3C2=O)c(OC)c1 (centres undefined)	none
CN(C)S(=O)(=O)c1cccc(NC(=O)COC(=O)CCC(=O)c2cccs2)c1	none
CCOC(=O)NC(=O)/C(C#N)=C\NNc1ncc(C(F)(F)F)cc1Cl	KCNH2 WT inh -71
CC(NC(=O)C1CCN(C(=O)Nc2ccccc2)CC1)c1ccccc1Cl (centres undefined)	Rango-impB inh inconclusive
O=S(=O)(c1ccc2nc(Nc3ccccc3)ccc2c1)N1CCCCC1	none
COC(=O)C1=C(C)N(c2ccccc2)/C(=C/c2ccco2)C1=O	KCNH2 3.1 block -73.1
Cc1cccc(C)c1Nc1nnc(SC/C(O)=C(\C#N)c2nc3ccccc3[nH]2)s1	Rango dissoc inh 15µM, Rango-impB inh inconclusive
CCc1ccc(NC(=O)C(C)Sc2nc(-c3ccco3)c(C#N)c(=O)[nH]2)cc1 (centres undefined)	Rango-impB inh inconclusive
COc1ccc(C2/C(=C(/O)c3ccccc3)C(=O)C(=O)N2c2ccccn2)cc1OC (centres undefined)	none
CC(=O)c1c(C)[nH]c(C(=O)N2CCN(c3ccc(F)cc3)CC2)c1C	none
Cc1cc(C)cc(NC(=O)C(=O)NCCCN2CCCC2=O)c1	none
CCOc1ccc2nc(Cl)c(C3CC(c4ccco4)=NN3S(=O)(=O)c3ccccc3)cc2c1 (centres undefined)	KCNH2 3.1 block -71
O=C(O)c1cc(-c2c[nH]c3ccccc23)nc2ccc3ccccc3c12	KCNH2 3.1 block -98, Rango-impB inh inconclusive
Cc1cc(NC(=O)CCN2CCN(C/C=C/c3ccccc3)CC2)ccc1Br	Rango dissoc inh inconclusive, KCNH2 3.1 block -108
CC(CC(=O)NCCc1ccc(F)cc1)c1ccccc1 (centres undefined)	none
O=C(O)C1CCN(S(=O)(=O)c2ccc(Cl)s2)CC1	none
COc1cc(CN2CCC(CO)(CCOc3ccccc3)CC2)cc(OC)c1OC	none (no result: KCNH2 WT inh)
